Results as given in PubChem BioAssay AID1159580 (chemical genetic matrix, 2015).
Among all 5,500 compounds or so, about 2,000 (36%) were called active. Inconclusive results (about 18%) are left out. Cut-off read from the data, not from the text of the source: active = normalized growth mostly below about 0.91 (no sharp cut-off); inconclusive = no clear call, values can overlap the other calls; inactive = mostly above about 0.92. The list shows a part of the results.

Test: chemical genetic growth profiling, strain panel (AID 1159580);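 note: tested at 20 µM; growth read once vehicle control cultures reached saturation at 30 °C; 1 = growth at the plate median or of vehicle wells; lower values mean less growth of the strain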
Settings: growth OD

Measured: normalized growth

Cc1c(C(N)=O)cc([N+](=O)[O-])cc1[N+](=O)[O-]
inactive: S. cerevisiae deletion strains, locus YJR066W, strain TOR1, stronger effect = lower value 0.991 | S. cerevisiae deletion strains, locus YKL009W, strain mrt4, stronger effect = lower value 0.972 | S. cerevisiae deletion strains, locus YKL068W, stronger effect = lower value 0.982 | S. cerevisiae deletion strains, locus YKL085W, strain MDH1 (second series), stronger effect = lower value 1.02 | S. cerevisiae deletion strains, locus YKL085W, strain MDH1, stronger effect = lower value 1.02 | S. cerevisiae deletion strains, locus YKL160W, strain elf1, stronger effect = lower value 0.988 | S. cerevisiae deletion strains, locus YKL190W, strain CNB1, stronger effect = lower value 0.996 | S. cerevisiae deletion strains, locus YKR001C, strain vps1, stronger effect = lower value 0.993 | S. cerevisiae deletion strains, locus YKR026C, strain gcn3, stronger effect = lower value 1.02 | S. cerevisiae deletion strains, locus YKR091W, strain srl3, stronger effect = lower value 1.02 | S. cerevisiae deletion strains, locus YLL001W, strain dnm1, stronger effect = lower value 1.02 | S. cerevisiae deletion strains, locus YLL026W, stronger effect = lower value 1.02 | S. cerevisiae deletion strains, locus YLL041C, strain sdh2, stronger effect = lower value 1.02 | S. cerevisiae deletion strains, locus YLR027C, strain aat2, stronger effect = lower value 1.01 | S. cerevisiae deletion strains, locus YLR039C, strain RIC1, stronger effect = lower value 0.988 | S. cerevisiae deletion strains, locus YLR058C, strain SHM2, stronger effect = lower value 0.99 | S. cerevisiae deletion strains, locus YLR102C, strain apc9, stronger effect = lower value 0.97 | S. cerevisiae deletion strains, locus YLR113W, strain HOG1, stronger effect = lower value 1.07 | S. cerevisiae deletion strains, locus YLR221C, strain rsa3, stronger effect = lower value 1.03 | S. cerevisiae deletion strains, locus YLR258W, strain gsy2, stronger effect = lower value 1.04 | S. cerevisiae deletion strains, locus YLR262C, strain YPT6 (second series), stronger effect = lower value 1.02 | S. cerevisiae deletion strains, locus YLR262C, strain YPT6, stronger effect = lower value 1.01 | S. cerevisiae deletion strains, locus YLR268W, strain sec22, stronger effect = lower value 0.979 | S. cerevisiae deletion strains, locus YLR320W, strain mms22, stronger effect = lower value 1.05 | S. cerevisiae deletion strains, locus YLR330W, strain CHS5, stronger effect = lower value 0.994 | S. cerevisiae deletion strains, locus YLR342W, strain FKS1 (second series), stronger effect = lower value 0.984 | S. cerevisiae deletion strains, locus YLR342W, strain FKS1, stronger effect = lower value 1.02 | S. cerevisiae deletion strains, locus YLR357W, strain rsc2, stronger effect = lower value 0.999 | S. cerevisiae deletion strains, locus YLR370C, strain arc18, stronger effect = lower value 1.04 | S. cerevisiae deletion strains, locus YLR371W, strain rom2, stronger effect = lower value 0.963 | S. cerevisiae deletion strains, locus YLR384C, strain iki3, stronger effect = lower value 1.03 | S. cerevisiae deletion strains, locus YLR418C, strain cdc73, stronger effect = lower value 0.972 | S. cerevisiae deletion strains, locus YML016C, strain PPZ1, stronger effect = lower value 0.989 | S. cerevisiae deletion strains, locus YML032C, strain rad52, stronger effect = lower value 0.978 | S. cerevisiae deletion strains, locus YML120C, strain ndi1, stronger effect = lower value 1.03 | S. cerevisiae deletion strains, locus YML124C, strain tub3, stronger effect = lower value 0.979 | S. cerevisiae deletion strains, locus YMR058W, strain fet3, stronger effect = lower value 1.01 | S. cerevisiae deletion strains, locus YMR078C, strain ctf18, stronger effect = lower value 0.976 | S. cerevisiae deletion strains, locus YMR125W, strain sto1, stronger effect = lower value 0.962 | S. cerevisiae deletion strains, locus YMR129W, stronger effect = lower value 1.02 | S. cerevisiae deletion strains, locus YMR205C, strain PFK2, stronger effect = lower value 1 | S. cerevisiae deletion strains, locus YMR223W, strain ubp8, stronger effect = lower value 0.98 | S. cerevisiae deletion strains, locus YMR231W, strain pep5, stronger effect = lower value 1.03 | S. cerevisiae deletion strains, locus YMR263W, strain SAP30, stronger effect = lower value 0.997 | S. cerevisiae deletion strains, locus YMR307W, strain GAS1, stronger effect = lower value 1.02 | S. cerevisiae deletion strains, locus YNL067W, strain RPL9B, stronger effect = lower value 1.01 | S. cerevisiae deletion strains, locus YNL071W, strain lat1, stronger effect = lower value 1.02 | S. cerevisiae deletion strains, locus YNL128W, strain TEP1, stronger effect = lower value 0.965 | S. cerevisiae deletion strains, locus YNL183C, strain NPR1, stronger effect = lower value 0.98 | S. cerevisiae deletion strains, locus YNL209W, strain ssb2, stronger effect = lower value 1.02 | S. cerevisiae deletion strains, locus YNL233W, strain BNI4, stronger effect = lower value 1.01 | S. cerevisiae deletion strains, locus YNL248C, strain rpa49, stronger effect = lower value 0.923 | S. cerevisiae deletion strains, locus YNL250W, strain rad50, stronger effect = lower value 0.985 | S. cerevisiae deletion strains, locus YNL271C, strain bni1, stronger effect = lower value 0.97 | S. cerevisiae deletion strains, locus YNL298W, strain CLA4, stronger effect = lower value 0.975 | S. cerevisiae deletion strains, locus YNL307C, strain MCK1, stronger effect = lower value 0.978 | S. cerevisiae deletion strains, locus YNL322C, strain KRE1 (second series), stronger effect = lower value 1.03 | S. cerevisiae deletion strains, locus YNL322C, strain KRE1, stronger effect = lower value 0.991 | S. cerevisiae deletion strains, locus YNR049C, strain mso1, stronger effect = lower value 1.02 | S. cerevisiae deletion strains, locus YNR052C, strain pop2, stronger effect = lower value 0.966 | S. cerevisiae deletion strains, locus YOL006C, strain TOP1, stronger effect = lower value 0.984 | S. cerevisiae deletion strains, locus YOL012C, strain htz1 0.838 | S. cerevisiae deletion strains, locus YOL147C, strain pex11, stronger effect = lower value 0.978 | S. cerevisiae deletion strains, locus YOR001W, strain rrp6, stronger effect = lower value 1.03 | S. cerevisiae deletion strains, locus YOR061W, strain CKA2, stronger effect = lower value 0.99 | S. cerevisiae deletion strains, locus YOR069W, strain VPS5, stronger effect = lower value 0.981 | S. cerevisiae deletion strains, locus YOR070C, strain gyp1, stronger effect = lower value 1.02 | S. cerevisiae deletion strains, locus YOR080W, strain dia2, stronger effect = lower value 1.03 | S. cerevisiae deletion strains, locus YOR083W, strain WHI5, stronger effect = lower value 0.985 | S. cerevisiae deletion strains, locus YOR106W, strain vam3, stronger effect = lower value 0.981 | S. cerevisiae deletion strains, locus YOR136W, strain idh2, stronger effect = lower value 0.976 | S. cerevisiae deletion strains, locus YOR144C, strain elg1, stronger effect = lower value 0.978 | S. cerevisiae deletion strains, locus YOR184W, strain ser1, stronger effect = lower value 0.986 | S. cerevisiae deletion strains, locus YOR231W, strain MKK1, stronger effect = lower value 1.05 | S. cerevisiae deletion strains, locus YOR265W, strain rbl2, stronger effect = lower value 1.01 | S. cerevisiae deletion strains, locus YOR270C, strain vph1, stronger effect = lower value 1.01 | S. cerevisiae deletion strains, locus YOR290C, strain snf2, stronger effect = lower value 1.03 | S. cerevisiae deletion strains, locus YOR316C, strain cot1, stronger effect = lower value 0.965 | S. cerevisiae deletion strains, locus YPL051W, strain arl3, stronger effect = lower value 1.01 | S. cerevisiae deletion strains, locus YPL078C, strain atp4, stronger effect = lower value 0.974 | S. cerevisiae deletion strains, locus YPL106C, strain sse1, stronger effect = lower value 1.06 | S. cerevisiae deletion strains, locus YPL240C, strain hsp82, stronger effect = lower value 1.02 | S. cerevisiae deletion strains, locus YPL241C, strain CIN2, stronger effect = lower value 0.991 | S. cerevisiae deletion strains, locus YPL256C, strain CLN2, stronger effect = lower value 1.05 | S. cerevisiae deletion strains, locus YPR119W, strain clb2, stronger effect = lower value 0.982 | S. cerevisiae deletion strains, locus YPR141C, strain kar3, stronger effect = lower value 0.974 | S. cerevisiae deletion strains, locus YPR163C, strain tif3, stronger effect = lower value 0.975 | S. cerevisiae deletion strains, locus YPR167C, strain met16, stronger effect = lower value 0.981 | S. cerevisiae deletion strains, strain wtn01, stronger effect = lower value 0.971 | S. cerevisiae strains, strain wild type, stronger effect = lower value 0.996
